PubChem BioAssay (Tox21)
Inconclusive results are not listed. Calls of active or inactive are those of the source. Calls follow the shape of the dose curve; as a rule, active = well fitted cell-killing curve with a large enough effect in the repeat runs; inconclusive = weak or mixed curves, or effect the other way; inactive = flat fitted curve, though single readings scatter.
% is scaled to controls: 0 for no effect and ±100 for the full control effect.

Test: qHTS assay to identify small molecule agonists of the constitutive androstane receptor (CAR) signaling pathway - cell viability counter screen (AID 1224836); also: nearly all actives have a fitted effect of over 45% in size
Conditions: HepG2-CYP2B6-hCAR viability, CellTiter-Fluor, 23 h, PK11195 added to every well; series mostly up to 92.4 µM; viability change, negative = cytotoxic: at the top concentration
Description: U.S. Tox21 Program National Center for Advancing Translational Sciences [NCATS] NIH Chemical Genomics Center [NCGC] U.S. Environmental Protection Agency [EPA] National Institutes of Environmental Health Sciences [NIEHS] National Toxicology Program [NTP] U.S. Food and Drug Administration [FDA] Tox21 Assay Overview: The constitutive androstane receptor (CAR) is a nuclear receptor which regulates multiple drug metabolizing enzymes (DMEs) and transporters. Activating CAR will generally increase the transcription and subsequent translation of CYP2B6 and CYP3A4. These two DMEs represent about 50% of the drug metabolizing potential in the body. […] Recently, there have also been studies performed indicating CARs role in energy metabolism and cancer therapy. Therefore, inducing CARs activity could have a potential effect on diabetes and cancer. Identifying environmental toxins and compounds which modulate CAR, through the use of the Tox21 10K compound collection, will be an important step in determining the toxicity and potential therapeutic effects these factors will have on the human body. To differentiate true CAR agonists from cytotoxic substances, the assay is multiplexed with a cell viability assay.
Tox21 Assay Protocol Summary: A double-stable (hCAR and CYP2B6-2.2kb) transfected cell line, derived from human hepatoma (HepG2) cells, was utilized for the duration of the quantitative high-throughput screens. The HepG2-CYP2B6-hCAR cells were dispensed at 2500 cells/4 uL/well in 1536-well white solid bottom plates using a Multidrop Combi. After the assay plates were incubated at 37 C/5% CO2 for 4 hrs, 23 nL of compounds at 15 concentrations (from 5-48 columns) or positive control (from 1 to 4 columns) were transferred to the assay plates using a Pintool station. One uL of PK11195 (final concentration = 0.75 uM) was added, using a Flying Reagent Dispenser, inside each well. After a 23 hr incubation period at 37 C/5% CO2, 1 uL of CellTiter-Fluor reagent was added into each well of the assay plates using a Flying Reagent Dispenser. The fluorescence intensity in the plates was then measured using a ViewLux plate reader.
With `CCCCCCCCCCCCC1CO1` (stereo not given) the “viability change, negative = cytotoxic” value was 1.7% (inactive). With `Nc1ccc(C(=O)OCC(O)CO)cc1` (stereo not given) the “viability change, negative = cytotoxic” value was 1.5% [at 42.5 µM] (inactive). With `C[C@H](CCC(=O)O)[C@H]1CC[C@H]2[C@@H]3[C@H](O)C[C@@H]4C[C@H](O)CC[C@]4(C)[C@H]3C[C@H](O)[C@]12C` the “viability change, negative = cytotoxic” value was -7.24% [at 42.5 µM] (inactive). For `OC[C@@H](O)[C@H](O)[C@@H](O)[C@@H](O)CO`, the “viability change, negative = cytotoxic” value was 1.01% (inactive). In the case of `CC(CC(=O)O)CC(C)(C)C` (stereo not given), the “viability change, negative = cytotoxic” value is reported as -1.15% (inactive). With `CCCCCC(=O)OCC` the “viability change, negative = cytotoxic” value was -9.29% (inactive). In the case of `Nc1ccc(S(=O)(=O)Nc2ccccn2)cc1`, the “viability change, negative = cytotoxic” value is reported as 5.99% [at 42.5 µM] (inactive). For `C=CCCCCCCCCCCC`, the viability change, negative = cytotoxic was -0.862% [at 8.39 µM] (inactive). With `C1=C\CC/C=C\CC/1` the “viability change, negative = cytotoxic” value was 2.1% (inactive). In the case of `CCCCOC(=O)C(=O)OCCCC`, the “viability change, negative = cytotoxic” value is reported as 0.975% (inactive). For `Nc1ccc(S(=O)(=O)NC(=O)c2ccccc2)cc1`, the “viability change, negative = cytotoxic” value was -5.61% [at 42.5 µM] (inactive). With `CC(=O)OC(C)c1ccccc1` (stereo not given) the “viability change, negative = cytotoxic” value was 2.18% (inactive). In the case of `C=CCOC(=O)c1ccc(C(=O)OCC=C)c(C(=O)OCC=C)c1`, the “viability change, negative = cytotoxic” value is reported as 4.24% (inactive). With `NC(=O)C1(N2CCCCC2)CCN(CCCC(=O)c2ccc(F)cc2)CC1` the “viability change, negative = cytotoxic” value was 0.206% [at 42.5 µM] (inactive). In the case of `C[C@H]1O[C@H](O[C@H]2[C@H](O)[C@@H](O)[C@@H](O[C@H]3[C@H](O)[C@@H](O)[C@H](O)O[C@@H]3CO)O[C@@H]2CO)[C@H](O)[C@@H](O)[C@@H]1N[C@H]1C=C(CO)[C@@H](O)[C@H](O)[C@H]1O`, the “viability change, negative = cytotoxic” value is reported as 4.34% [at 42.5 µM] (inactive). In the case of `CO/N=C(/C(=O)N[C@@H]1C(=O)N2C(C(=O)O)=C(Cn3nnc(C)n3)CS[C@H]12)c1csc(N)n1`, the “viability change, negative = cytotoxic” value is reported as 4.26% [at 42.5 µM] (inactive). With `Cc1ccccc1OCC1CO1` (stereo not given) the “viability change, negative = cytotoxic” value was 5.17% (inactive). With `SCCSCCS` the “viability change, negative = cytotoxic” value was -1.22% (inactive). In the case of `O=C(Oc1ccccc1C(=O)O)c1ccccc1O`, the “viability change, negative = cytotoxic” value is reported as 0.529% [at 42.5 µM] (inactive). With `O=C(O)/C=C/c1ccccc1` the “viability change, negative = cytotoxic” value was 4.13% (inactive). With `Cc1nc([N+](=O)[O-])cn1-c1ccc([N+](=O)[O-])cc1` the “viability change, negative = cytotoxic” value was 2.9% [at 42.5 µM] (inactive). In the case of `O=S(=O)(O)c1cc(O)ccc1O`, the “viability change, negative = cytotoxic” value is reported as 1.23% (inactive). With `CC(=O)OC[C@H]1O[C@@H](OC(C)=O)[C@H](OC(C)=O)[C@@H]1OC(C)=O` the “viability change, negative = cytotoxic” value was 5.07% [at 42.5 µM] (inactive). With `O=C(O)C(=O)Nc1cccc(-c2nn[nH]n2)c1` the “viability change, negative = cytotoxic” value was 0.238% [at 42.5 µM] (inactive). With `CC(=O)OC(C(=O)c1ccccc1)c1ccccc1` (stereo not given) the “viability change, negative = cytotoxic” value was 4.39% (inactive). For `Cc1ncc([N+](=O)[O-])n1CC(O)CCl` (stereo not given), the “viability change, negative = cytotoxic” value was 8.95% [at 42.5 µM] (inactive). For `CC(=O)c1ccc(OCC(=O)N2CCCCC2)cc1`, the “viability change, negative = cytotoxic” value was 1% [at 42.5 µM] (inactive). For `CCCCCCCCCCCCCCCCI`, the viability change, negative = cytotoxic was -8.08% [at 19 µM] (inactive). With `NC(=O)NNC(N)=O` the “viability change, negative = cytotoxic” value was 1.6% (inactive). With `CN[C@@H]1[C@H](O)[C@H](NC)[C@H]2O[C@@]3(O)C(=O)C[C@@H](C)O[C@H]3O[C@@H]2[C@H]1O` the “viability change, negative = cytotoxic” value was 2.25% [at 42.5 µM] (inactive). With `CCCCC(C)C(=O)O` (stereo not given) the “viability change, negative = cytotoxic” value was 4.22% (inactive). With `CC(C)COC(=O)CCCCC(=O)OCC(C)C` the “viability change, negative = cytotoxic” value was 1.32% (inactive). In the case of `CCCCCCCCCCCCC`, the “viability change, negative = cytotoxic” value is reported as 1.9% (inactive). With `c1ccccc1` the “viability change, negative = cytotoxic” value was 2.49% (inactive). For `Nc1nc(=O)n([C@@H]2O[C@H](CO)[C@@H](O)[C@@H]2F)cc1I`, the “viability change, negative = cytotoxic” value was -8.26% [at 42.5 µM] (inactive). In the case of `CCCCC(CC)C(=O)OC(C)C` (stereo not given), the “viability change, negative = cytotoxic” value is reported as -2.01% (inactive). With `C=C(C)C(=O)OCCCCCCOC(=O)C(=C)C` the “viability change, negative = cytotoxic” value was -4.18% (inactive). For `CC(C)CCO`, the “viability change, negative = cytotoxic” value was 2.55% (inactive). For `C=C[C@@H](C)CCC=C(C)C`, the “viability change, negative = cytotoxic” value was 1.48% (inactive). For `O=CN1CCOCC1`, the “viability change, negative = cytotoxic” value was -0.849% (inactive).
